Active and inactive are the calls of the source. Unless noted, the rule behind the calls is not given here.

Experiment [1] is described as follows: compound effects on lung adenocarcinoma cell viability – A549, calcein-AM fluorescence, 48 h, basal, profiling panel (AID 1162). Note: test concentration not given here. To be noted: higher = more signal.
Experiment [2] is described as follows: compound effects on differentiated 3T3-L1 adipocyte viability – cell-based, 3T3-L1 adipocytes, calcein-AM fluorescence, 48 h, basal, profiling panel (AID 1163). Note: test concentration not given here. The following applies: 3T3-L1 adipocytes viability, higher = more signal.
Experiment [3] can be described thus: compound effects on hepatocellular carcinoma cell viability – HepG2, calcein-AM fluorescence, 48 h, basal, profiling panel (AID 1164). Note: test concentration not given here. To be noted: higher = more signal.
Experiment [4] can be described thus: compound effects on multiple myeloma cell viability – MM1S, calcein-AM fluorescence, 48 h, basal, profiling panel (AID 1165).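 Note: viability of MM1S multiple myeloma cells under basal unstimulated conditions; test concentration not given here.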 To be noted: higher = more signal.
A short description of experiment [5]: calcein-AM signal in unstimulated myeloma cells – cell-based, calcein-AM fluorescence, 48 h, PK04 Diversity Set, profiling panel (AID 1166).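 Note: cells grown under basal conditions without added stimulus; test concentration not given here.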 The following applies: RPMI8226 myeloma viability, higher = more signal.
Experiment [6] can be described thus: JC-1 mitochondrial signal, unstimulated HepG2 cells – cell-based, JC-1 fluorescence, 24 h, 100 nL compound, profiling panel (AID 1167). Note: test concentration not given here. The following applies: HepG2 mitochondrial potential, higher = more signal.
A short description of experiment [7]: JC-1 mitochondrial signal, unstimulated adipocytes – cell-based, JC-1 fluorescence, 3T3-L1 adipocytes, 24 h, 100 nL compound, profiling panel (AID 1168). Note: test concentration not given here. The following applies: JC-1 mitochondrial fluorescence, higher = more signal, called active from +8 up or from −8 down.
Experiment [8] is described as follows: JC-1 mitochondrial signal, unstimulated myeloma cells – cell-based, JC-1 fluorescence, RPMI8226, 24 h, 100 nL compound, profiling panel (AID 1169). Note: test concentration not given here. To be noted: JC-1 mitochondrial potential fluorescence, higher = more signal.
The nature of experiment [9]: JC-1 mitochondrial signal, unstimulated MM1S myeloma – cell-based, JC-1 fluorescence, 24 h, 100 nL compound, profiling panel (AID 1170). Note: test concentration not given here. To be noted: MM1S mitochondrial potential, higher = more signal.
The nature of experiment [10]: resazurin metabolic signal in A549 cells – cell-based, resazurin fluorescence, 24 h, PK04 Diversity Set, profiling panel (AID 1171). Note: test concentration not given here. The following applies: A549 viability, higher = more signal, called active from +8 up or from −8 down. In general terms: The colour change of resazurin is a common sign of viable cells or microbes.
A short description of experiment [11]: resazurin metabolic signal in HepG2 cells – cell-based, resazurin fluorescence, 24 h, PK04 Diversity Set, profiling panel (AID 1172). Note: test concentration not given here. To be noted: HepG2 viability, higher = more signal.
The nature of experiment [12]: budding yeast growth changes without added modifier – OD600, strain BY4716, 24 h, basal condition, primary screen (AID 1173). To be noted: S. cerevisiae BY4716 growth, OD600, 24 h; higher = more signal, called active from +8 up or from −8 down.
A short description of experiment [13]: viability profiling in MM1S myeloma cells – cell-based, resazurin fluorescence, basal, 24 h, PK04 Diversity Set, profiling panel (AID 1174). Note: test concentration not given here. To be noted: higher = more signal, called active from +8 up or from −8 down.
The target in experiment [14] is Dihydroorotate dehydrogenase (quinone), mitochondrial (Plasmodium falciparum (isolate 3D7)) (UniProt Q08210). Description: inhibition of P. falciparum DHODH – biochemical, C-terminal His tag, absorbance 600 nm, primary screen (AID 1175).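 Note: recombinant parasite enzyme with a five histidine tag at its C terminus; test concentration not given here.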 The following applies: PfDHODH enzyme, DCIP absorbance 600 nm; higher = more signal, called active from +8 up or from −8 down.
A short description of experiment [15]: inhibition of PAO1 biofilm formation – strain PAO1, LB-PBS medium, absorbance 600 nm, primary screen (AID 1176). Note: test concentration not given here. The following applies: P. aeruginosa PAO1 growth/biofilm, A600, 12 h; higher = more signal.
The nature of experiment [16]: growth modulation of vineyard yeast isolate – strain RM11-1a, OD600, basal, 24 h, primary screen (AID 1177).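 Note: cultures grown under basal conditions with no added stressor; test concentration not given here.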 The following applies: S. cerevisiae RM11-1a growth, OD600, 24 h; higher = more signal, called active from +8 up or from −8 down.
Experiment [17] is described as follows: growth of efflux-deficient E. coli DRC39 – strain DRC39, OD650, 24 h, E. coli filamentation inducers, primary screen (AID 1178).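 Note: growth measured as culture turbidity by optical density at 650 nm; test concentration not given here.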 To be noted: E. coli DRC39 acrAB, higher = more signal, called active from +8 up or from −8 down.
A short description of experiment [18]: growth of efflux-deficient E. coli DRC39 – strain DRC39, OD650, 48 h, E. coli filamentation inducers, primary screen (AID 1179).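 Note: screen aims at cell division blockers that make cells filament.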 The following applies: E. coli DRC39 delta-acrAB growth, higher = more signal, called active from +8 up or from −8 down.
The nature of experiment [19]: viability profiling in RPMI8226 myeloma cells – cell-based, resazurin fluorescence, basal, 24 h, PK04 Diversity Set, profiling panel (AID 1180).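 Note: RPMI8826 multiple myeloma cell line at 5000 cells per well; test concentration not given here.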 The following applies: higher = more signal.
Experiment [20] concerns the target E3 ubiquitin-protein ligase XIAP (Homo sapiens) (UniProt P98170). Description: small molecules binding XIAP protein – biophysical, small-molecule microarray, fluorescence 635 nm, primary screen (AID 1181).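 Note: score merges 667 nm emission and signal to noise over triplicate slides.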 To be noted: higher = more signal.

E3 ubiquitin-protein ligase XIAP (Homo sapiens), sequence (P98170 whole entry, looked up): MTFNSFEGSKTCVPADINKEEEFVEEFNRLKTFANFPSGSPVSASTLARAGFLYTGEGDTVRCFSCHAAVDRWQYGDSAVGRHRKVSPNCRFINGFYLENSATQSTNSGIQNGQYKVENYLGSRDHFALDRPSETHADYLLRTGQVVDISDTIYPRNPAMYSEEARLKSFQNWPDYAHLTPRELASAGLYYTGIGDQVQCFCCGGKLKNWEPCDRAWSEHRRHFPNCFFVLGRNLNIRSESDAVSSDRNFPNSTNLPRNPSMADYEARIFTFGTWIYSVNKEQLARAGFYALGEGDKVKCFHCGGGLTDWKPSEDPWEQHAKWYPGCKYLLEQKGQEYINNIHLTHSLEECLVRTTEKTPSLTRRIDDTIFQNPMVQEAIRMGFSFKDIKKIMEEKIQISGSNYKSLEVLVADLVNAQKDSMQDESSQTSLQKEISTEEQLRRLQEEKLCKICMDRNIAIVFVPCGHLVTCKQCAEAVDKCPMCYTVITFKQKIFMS
Dihydroorotate dehydrogenase (quinone), mitochondrial (Plasmodium falciparum (isolate 3D7)), sequence (Q08210 whole entry, looked up): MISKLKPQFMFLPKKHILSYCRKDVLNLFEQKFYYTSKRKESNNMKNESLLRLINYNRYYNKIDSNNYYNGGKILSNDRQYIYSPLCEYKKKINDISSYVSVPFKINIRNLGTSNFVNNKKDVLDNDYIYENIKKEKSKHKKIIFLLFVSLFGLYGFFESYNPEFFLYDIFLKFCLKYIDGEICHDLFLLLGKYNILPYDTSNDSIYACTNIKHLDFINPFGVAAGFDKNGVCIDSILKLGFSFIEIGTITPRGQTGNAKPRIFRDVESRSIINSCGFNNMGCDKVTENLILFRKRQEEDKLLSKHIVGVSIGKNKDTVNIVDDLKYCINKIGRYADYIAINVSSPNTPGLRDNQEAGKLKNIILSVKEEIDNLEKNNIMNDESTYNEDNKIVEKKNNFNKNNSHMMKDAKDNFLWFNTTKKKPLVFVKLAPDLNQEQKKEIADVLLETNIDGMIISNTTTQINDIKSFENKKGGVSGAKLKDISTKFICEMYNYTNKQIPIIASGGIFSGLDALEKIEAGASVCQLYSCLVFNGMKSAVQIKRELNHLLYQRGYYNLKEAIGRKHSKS

As to `O=C(O)C1=CC[C@H]2C(=O)N(c3ccccc3)C(=O)[C@@H]12`, the z-score in experiment [1] is -1.05; in experiment [2], -0.261; in experiment [3] it was -0.625; in [4] it was -0.911; in experiment [5], -0.222; in experiment [6], -0.915. The z-score in experiment [7] was -0.162 (inactive); in [8] it was 0.364; in [9], -1.46; in experiment [10], 0.64 (inactive); in experiment [11], -0.0581; in experiment [12], 1.53 (inactive). The z-score is -0.849 (inactive) in experiment [13]; 0.477 (inactive) in [15]; 1.6 (inactive) in experiment [16]; -0.897 (inactive) in experiment [17]; -0.453 (inactive) in [18]; -1.24 in [19]. Moreover, the composite z-score in experiment [14] is 0.609 (inactive); in experiment [20], 0.997.

Consider `COCCOC(=O)N1C(=O)[C@@]2(c3cc(C#CCC(C(=O)OC)C(=O)OC)ccc31)[C@H](C(N)=O)[C@H]1C(=O)O[C@H](c3ccccc3)[C@H](c3ccccc3)N1[C@@H]2c1ccccc1OCCO`, for which the z-score in experiment [1] is 1.3; in experiment [2], 1.27; in experiment [3] it was 0.645; in experiment [4], -2.97; in experiment [5] it was -3.48; in experiment [6], 0.142. Moreover, the z-score was 1.83 (inactive) in [7]; -0.79 in experiment [8]; -1.62 in experiment [9]; -0.175 (inactive) in [10]; -0.0131 in experiment [11]; -0.65 (inactive) in [12]. For the same molecule, the z-score was -1.99 (inactive) in [13]; 3.05 (inactive) in experiment [15]; -0.243 (inactive) in experiment [16]; 0.664 (inactive) in experiment [17]; 1.42 (inactive) in [18]; -5.51 in experiment [19]. For the same molecule, the composite z-score was -7.07 (inactive) in experiment [14] and 0.231 in experiment [20].

As for `[N-]=[N+]=Nc1ccccc1C[C@@]1(C(=O)NCC(O)CO)N=C(c2ccc(OCCCO)cc2)O[C@@H]1c1ccccc1N=[N+]=[N-]` (stereo not given in full), the z-score in [1] was -3.97; in [2] it was -0.0164; in [3] it was -4.63; in experiment [4] it was -3.55; in [5] it was -3.85; in experiment [6], -2. The z-score in experiment [7] was -0.264 (inactive); in experiment [8] it was -1.21; in experiment [9], -1.34; in experiment [10], -3.27 (inactive); in experiment [11], -2.15; in experiment [12], -1.75 (inactive). Also, the z-score is -2.42 (inactive) in experiment [13]; 0.122 (inactive) in experiment [15]; 0.629 (inactive) in experiment [16]; 0.2 (inactive) in experiment [17]; -0.456 (inactive) in experiment [18]; -2.25 in experiment [19]. The composite z-score in experiment [14] was 0.791 (inactive); in experiment [20], 0.0651.

With `C=CC[C@@]1(C(=O)NCCCOC)N=C(c2ccc(OCCCO)cc2)O[C@@H]1c1ccccc1CN=[N+]=[N-]`, the z-score in experiment [1] is -0.287; in experiment [2] it was 0.532; in experiment [3] it was 0.569; in experiment [4] it was -0.459; in [5], -0.885; in [6], 2.5. For the same molecule, the z-score in experiment [7] is 0.738 (inactive); in experiment [8], -0.728; in experiment [9] it was 0.0149; in experiment [10], 0.41 (inactive); in experiment [11], 0.891; in experiment [12], -0.574 (inactive). Moreover, the z-score in experiment [13] was 0.961 (inactive); in experiment [15] it was -0.248 (inactive); in experiment [16] it was -0.343 (inactive); in [17], 0.914 (inactive); in experiment [18], 0.831 (inactive); in [19], 0.803. Moreover, the composite z-score in [14] was 0.346 (inactive); in experiment [20], 0.289.

As to `CCOC(=O)C1=CC[C@@H](c2ccccc2)N(S(=O)(=O)c2ccc(C)cc2)[C@@H]1C#N`, the z-score in [1] was 0.25; in experiment [2], -0.415; in experiment [3] it was 0.278; in experiment [4], -3.21; in experiment [5] it was -2.77; in experiment [6], 0.43. For the same molecule, the z-score was 0.726 (inactive) in [7]; -0.791 in experiment [8]; -2.41 in experiment [9]; 0.433 (inactive) in [10]; 0.794 in experiment [11]; -1.95 (inactive) in experiment [12]. In addition, the z-score in experiment [13] was -1.43 (inactive); in [15], -0.088 (inactive); in experiment [16], 0.455 (inactive); in experiment [17], -0.337 (inactive); in [18] it was 0.831 (inactive); in experiment [19], -1.57. The values for the composite z-score in experiment [14] and in [20] were -1.21 (inactive) and -0.207, respectively.

Regarding `Cc1ccc(S[C@]2(C(=O)NC3CC3)CC(=O)N(C3Cc4ccccc4C3)[C@@H]2c2ccc(CO)cc2I)cc1`, the z-score in experiment [1] is 0.828; in experiment [2], 0.689; in [3], 0.193; in [4], -2.21; in experiment [5], -1.9; in experiment [6], -0.24. For the same molecule, the z-score in experiment [7] was -0.411 (inactive); in [8], -0.502; in experiment [9], -0.499; in experiment [10], 0.395 (inactive); in experiment [11], -0.386; in [12] it was -4.29 (inactive). In addition, the z-score in experiment [13] was -2.54 (inactive); in experiment [15], 0.0493 (inactive); in experiment [16], 0.283 (inactive); in experiment [17], 0.112 (inactive); in [18] it was -0.266 (inactive); in experiment [19], -1.24. The composite z-score was 0.282 (inactive) in experiment [14] and -0.174 in experiment [20].

With `COC(=O)[C@@]1(Cc2ccc(F)cc2)[C@H]2c3cc(C(=O)N(C)C)n(Cc4ccsc4Br)c3C[C@H]2CN1C(=O)c1ccccc1`, the z-score in experiment [1] is -0.981; in [2] it was -0.291; in [3], 0.191; in [4] it was -0.766; in [5], -0.985; in [6] it was 2.64. For the same molecule, the z-score was 0.18 (inactive) in experiment [7]; 0.415 in experiment [8]; -1.17 in experiment [9]; -0.836 (inactive) in experiment [10]; -1.05 in experiment [11]; 1.08 (inactive) in [12]. Besides, the z-score in experiment [13] was -1.36 (inactive); in [15], 1 (inactive); in experiment [16], 0.47 (inactive); in [17] it was -1.52 (inactive); in experiment [18], -0.85 (inactive); in experiment [19], -2.7. The composite z-score was -0.713 (inactive) in [14] and 0.447 in [20].

`Cc1ccc(S[C@]2(C(=O)NCCN3CCOCC3)CC(=O)N(C(C)C)[C@@H]2c2ccc(CO)cc2I)cc1`: the z-score in experiment [1] is 2.91; in [2] it was 0.557; in experiment [3], 2.66; in experiment [4], -2.39; in experiment [5], -1.47; in experiment [6], 1.64. Also, the z-score in [7] is 0.604 (inactive); in [8], -1.01; in experiment [9], -0.635; in experiment [10] it was -1.13 (inactive); in experiment [11], 0.124; in experiment [12], -3.26 (inactive). Moreover, the z-score in experiment [13] was -2.29 (inactive); in [15], 0.553 (inactive); in experiment [16] it was -2.93 (inactive); in experiment [17], 1.16 (inactive); in experiment [18], 1.65 (inactive); in experiment [19] it was -1.83. Also, the composite z-score in experiment [14] was -2.11 (inactive); in [20], -0.0304.

`CCCC=C(CCC)[C@@H](NC(=O)c1ccc(C(=O)OC)cc1)c1ccc(C(=O)OC)cc1`: the z-score in experiment [1] is -1.48; in experiment [2], -0.454; in [3], -1.54; in experiment [4], -1; in experiment [5], -1.59; in experiment [6] it was -0.261. The z-score was -1.28 (inactive) in experiment [7]; -0.342 in experiment [8]; -1.15 in experiment [9]; 0.69 (inactive) in experiment [10]; -0.179 in experiment [11]; 1.24 (inactive) in [12]. In addition, the z-score in experiment [13] was -0.64 (inactive); in [15] it was 1.1 (inactive); in [16], 1.55 (inactive); in [17], -1.1 (inactive); in experiment [18], -0.486 (inactive); in experiment [19], -0.358. Moreover, the composite z-score is 0.138 (inactive) in [14] and 0.0627 in experiment [20].

Source of the values: PubChem BioAssay.
